This note sets out measurements from ChEMBL document CHEMBL3433997, “St. Jude Leishmania screening dataset” (2016).

Assay type in all cases: functional
Assay [1] concerns the target Solute carrier family 2, facilitated glucose transporter member 1 (Homo sapiens) (UniProt P11166). Briefly: ST_JUDE_LEISH: Cytotoxicity at 2uM final concentration against transgenic Leishmania Mexicana promastigotes LmGLUT1 that are glucose transport deficient and complemented with the human glucose transporter GLUT1. Activity is measured by DNA content using SYBR green in vitro.

Assay [2] has as its target Hexose transporter 1 (Plasmodium falciparum) (UniProt O97467). Briefly: ST_JUDE_LEISH: Cytotoxicity at 2uM final concentration against transgenic Leishmania Mexicana promastigotes LmPfHT that are glucose transport deficient and complemented with the Plasmodium falciparum hexose transporter. Activity is measured by DNA content using SYBR green in vitro.
The target of assay [3] is Glucose transporter (Leishmania mexicana) (UniProt O61059). Briefly: ST_JUDE_LEISH: Cytotoxicity at 2uM final concentration against transgenic Leishmania Mexicana promastigotes LmGT2 that are glucose transport deficient and complemented with the L. Mexicana glucose transporter 2. Activity is measured by DNA content using SYBR green in vitro.

Each structure is given as a SMILES string.

Chain of Solute carrier family 2, facilitated glucose transporter member 1 (Homo sapiens) (P11166 whole entry): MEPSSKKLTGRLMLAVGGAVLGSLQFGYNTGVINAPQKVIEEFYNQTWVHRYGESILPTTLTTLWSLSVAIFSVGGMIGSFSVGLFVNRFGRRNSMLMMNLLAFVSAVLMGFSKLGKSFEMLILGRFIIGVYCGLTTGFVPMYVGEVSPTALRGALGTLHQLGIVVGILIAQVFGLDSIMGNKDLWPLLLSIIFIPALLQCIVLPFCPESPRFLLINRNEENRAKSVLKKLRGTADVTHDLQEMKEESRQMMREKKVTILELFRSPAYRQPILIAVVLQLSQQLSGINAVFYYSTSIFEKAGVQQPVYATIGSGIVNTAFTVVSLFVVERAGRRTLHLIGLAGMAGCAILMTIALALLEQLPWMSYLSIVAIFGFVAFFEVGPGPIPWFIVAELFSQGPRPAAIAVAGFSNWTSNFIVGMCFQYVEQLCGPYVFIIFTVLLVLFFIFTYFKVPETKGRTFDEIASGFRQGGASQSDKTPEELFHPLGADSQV

One may read the inhibition as the change of the read-out against control, counted positive when it falls. With `O=C(NCC1CCC(CNCCCc2ccccc2)CC1)Nc1ccc(Cl)c(Cl)c1` (centres undefined), the inhibition in assay [1] amounted to 1.76%; in assay [2] it was 0.18%; in assay [3] it was 0.92%.

`Cc1cc(=NN=CC=Cc2ccccc2)c2ccc(F)cc2[nH]1`: the figures for the inhibition in assay [1], in assay [2] and in assay [3] were -1.45%, 2.91% and -0.62%, respectively.

With `COc1cccc(C(=O)N2CCN(Cc3cccc(NC(=O)c4cccs4)c3)CC2)c1`, the inhibition in assay [1] is 2.14%; in assay [2], 2.18%; in assay [3], 5.14%.

On to `Oc1ccc2c(CNC3CCCCC3)c(O)ccc2c1CNC1CCCCC1`, for which the inhibition is -0.71% in assay [1], 0.24% in assay [2] and 0.34% in assay [3].

`Cc1cccc2nc(-c3ccc(-c4ccc(NC(=O)Nc5cccc(C#N)c5)cc4)cc3)[nH]c12`: the inhibition in assay [1] was 9.74%; in assay [2] it was 6.91%; in assay [3] it was 7.39%.

Regarding `COc1ccc2ncc(Cl)c(CCN3C[C@H](CNCc4ccc5c(n4)NC(=O)CS5)[C@H](O)C3)c2n1`, the inhibition in assay [1] worked out at 5.41%; in assay [2], 2.07%; in assay [3], 2.02%.

Turning to `CC(C)C(C(=O)n1ncc2c3c(N)nc(N)nc3ccc21)C(C)C`, the inhibition was 87.4% in assay [1], 86.9% in assay [2] and 78.4% in assay [3].

Turning to `Clc1ccc(OCCC2CCN(CCCCCCN3CCCCC3)CC2)cc1Cl`, the inhibition in assay [1] was 10.8%; in assay [2], 4.99%; in assay [3], 17%.

For `Cc1cccc(CNc2nc(C)cc(NCCC(=O)NCCOc3ccccc3)n2)c1`, the inhibition in assay [1] is 6.22%; in assay [2] it was 3.29%; in assay [3], -0.13%.

`Cc1ccc(-n2cc(CNCC3CCN(CCO)CC3)c(-c3ccc(F)cc3)n2)cc1`: the figures for the inhibition in assay [1], in assay [2] and in assay [3] were 85%, 2.77% and 28.2%, respectively.

Take `COc1cc2cc(C(=O)Nc3ccccc3)c(N)nc2cc1OC`: the figures for the inhibition in assay [1], in assay [2] and in assay [3] were 0.36%, 1.61% and 0.18%, respectively.

Take `NC(=O)c1cc2nc(Nc3ccc(F)cc3)nc(NC3CCC3)c2[nH]1`: the values for the inhibition in assay [1], in assay [2] and in assay [3] were 1.42%, 1.11% and -0.6%, respectively.

As to `Cc1cccc(CN2CCCN(Cc3ccc(C(=O)Nc4ccc(Cl)cc4)cc3)CC2)c1`, the inhibition in assay [1] came out at 11.2%; in assay [2], 11.3%; in assay [3], 7.83%.
